Source: PubChem BioAssay
Hits are enriched below; roughly 15% of the tested compounds scored in any of these assays.
TDP1 cell noCPT – qHTS for Inhibitors of human tyrosyl-DNA phosphodiesterase 1 (TDP1): qHTS in cells in absence of CPT | AID 686978, 2013 | DT40 Tdp1-/- hTDP1 cells, no CPT, ATP luminescence, 48 h | Potency, µM (titrated, usually from 46.2 µM), inactives show at the highest dose activity change, negative = growth inhibition, most hits filed as inhibitors | 420,000 compounds, 15% hits; note: nearly all actives have a fitted effect of over 55% in size
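Luminescent ATP content (CellTiter-Glo) served as the growth readout. Knockout chicken DT40 cells expressing human TDP1 were exposed to compounds without camptothecin for a minimum 48 hr at 37 °C.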
VP16 counter – inhibits Gal4-VP16 luciferase reporter, ROR gamma counter-screen; Drosophila S2 Gal4-VP16 UAS-luciferase, luminescence, 20 h; 310,000 compounds, 3.5% hits; Potency, µM (top dose mostly 53.6 µM), for inactives: top-dose activity, negative = inhibition, most hits filed as inhibitors;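 note: Gal4-VP16 expression switched on by copper sulfate through the metallothionein promoter; nearly all actives have a fitted effect of over 50% in size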
RORg inh – ROR gamma (mouse) transcription inhibition; P51450; Drosophila S2 Gal4-RORgamma UAS-luciferase reporter, 20 h; Potency, µM (titrated, usually from 53.6 µM), for the others: at the top dose activity change, negative = inhibition, actives largely listed as inhibitors; 310,000 compounds, 5.4% hits; AID 2551; note: nearly all actives have a fitted effect of over 60% in size
Target sequence (P51450 whole entry, looked up, the tested form may be a part): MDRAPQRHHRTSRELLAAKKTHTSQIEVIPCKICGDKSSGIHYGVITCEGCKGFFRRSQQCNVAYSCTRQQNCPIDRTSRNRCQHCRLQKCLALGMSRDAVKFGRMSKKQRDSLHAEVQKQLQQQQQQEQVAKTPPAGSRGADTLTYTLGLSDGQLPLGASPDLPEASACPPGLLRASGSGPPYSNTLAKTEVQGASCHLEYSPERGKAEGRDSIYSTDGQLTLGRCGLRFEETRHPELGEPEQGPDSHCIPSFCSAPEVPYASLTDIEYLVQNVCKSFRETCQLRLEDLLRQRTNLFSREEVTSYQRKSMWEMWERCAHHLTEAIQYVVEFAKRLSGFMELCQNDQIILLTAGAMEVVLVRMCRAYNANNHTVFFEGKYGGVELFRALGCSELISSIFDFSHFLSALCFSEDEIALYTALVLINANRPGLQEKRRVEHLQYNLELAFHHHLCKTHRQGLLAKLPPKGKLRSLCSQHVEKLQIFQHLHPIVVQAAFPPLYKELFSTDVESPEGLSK
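Compounds are pin-transferred onto Drosophila Schneider cells expressing a copper-inducible Gal4–ROR gamma transactivation domain fusion. After 1 hr, copper sulfate is added to 700 uM final; luciferase is read 20 hr later.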
ELG1 repair inh – inhibitors of ELG1-dependent DNA repair in HEK293T cells; HEK293T ELG1-luciferase reporter, luminescence, 16 h; DNA damage induced by 5-fluorouridine; Potency, µM (top dose mostly 46.1 µM), for the others: at the top dose activity change, negative = inhibition, actives largely listed as inhibitors; 330,000 compounds, 2.3% hits; AID 504467; note: nearly all actives have a fitted effect of over 55% in size
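HEK293T cells expressing luciferase-tagged ELG1 (2,000/well) received 5-Fluorouridine plus compound or DMSO for 16 hr at 37 °C. Luciferase was read by ONE-Glo luminescence after 30 min at room temperature.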
TDP1 cell CPT – DT40-hTDP1 cell growth loss with CPT | Potency, µM (doses to about 46.2 µM), for inactives: top-dose activity change, negative = growth inhibition, most hits filed as inhibitors | 420,000 compounds, 12% hits | chicken DT40 Tdp1-/-;hTDP1 cells + 20 nM CPT, ATP luminescence, 48 h; note: nearly all actives have a fitted effect of over 55% in size
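Cell growth measured by CellTiter-Glo luminescence after a minimum 48 h, 37 C compound exposure with 20 nM CPT in Tdp1-knockout DT40 cells stably expressing hTDP1, seeded 400/well; qHTS titration format.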
ALOX12 inh – blocks human arachidonate 12S-lipoxygenase | P18054 | purified 12hLO, xylenol orange hydroperoxide absorbance | Potency, µM (top dose mostly 108 µM), for inactives: top-dose activity change, negative = inhibition, usual class: inhibitors | 580,000 compounds, 1.1% hits | AID 1671190
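Purified human 12hLO at 150 nM in 25 mM Hepes, 0.01% Triton X-100, pH 7.0, preincubated 15 min at room temperature with compound. Reaction started with 40 uM arachidonic acid, 30 min at room temperature. Hydroperoxide measured by Fe-xylenol orange, 573/405 nm absorbance ratio.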
* = called active by the depositor; ? = inconclusive; . = no result shown; [ ] = remark or other dose. Calls come from the whole dose curve; as a rule, active = well fitted curve in the direction sought with a large enough effect; inconclusive = small, poorly fitted or top-dose-only effect, or another doubt; inactive = no such curve, though single readings can be large; an effect the other way counts as inactive or inconclusive. % is set by controls: 0 for no effect and ±100 for the full control effect; potency is the fitted concentration of half-maximal effect.

SMILES	TDP1 cell noCPT	VP16 counter	RORg inh	ELG1 repair inh	TDP1 cell CPT	ALOX12 inh
NNC(=S)NCc1ccccc1	?	10µM*	2.8µM*	?	?	?
CCC(C(=O)NCc1ccc(C)o1)n1nc(C)c2c(C)n(-c3ccccc3)nc2c1=O (centres undefined)	-10%	4%	2%	-15%	-13%	28%
COc1cccc(N2C(=O)NC(=NC3CCCC3)C23CCCN([S+](=O)([O-])c2cccc(OC)c2)C3)c1 (centres undefined)	.	.	.	.	.	6%[6.33 µM]
Cc1ccccc1N1CCN(Cc2ccc(Br)o2)CC1	-30%	-17%	43%	3%	?	?
CCc1noc(-c2nc(-c3ccc(OC)cc3OC)no2)n1	.	.	.	.	.	0%
CCN(CC)CCCn1c2c(c(SCC(=O)Nc3ccc(F)c(F)c3)nc1=O)CCC2	-1%	.	.	12%	-5%	-16%
CC(=O)c1ccc(S(=O)(=O)N2CCN(C(=O)c3ccc(-n4nc(C)c(Cl)c4C)cc3)CC2)cc1	13µM*	.	.	?	16µM*	-12%
